{"source": "PubChem BioAssay (NCATS)", "note": "Records with an inconclusive call do not appear. A call without a number means that no potency is given here. Active and inactive are the calls of the source. Calls follow the shape of the dose curve; as a rule, active = well fitted inhibition curve with a large enough effect; inconclusive = small, poorly fitted or top-dose-only effect; inactive = no such curve, though single readings can be large or run the other way.", "data": [{"assay": "Primary qHTS for small molecule stabilizers of the endoplasmic reticulum resident proteome: Secreted ER Calcium Modulated Protein (SERCaMP) assay (AID 1508630)", "details": "SH-SY5Y GLuc-SERCaMP (Gaussia luciferase released on ER calcium loss) secretion, thapsigargin, luminescence; series mostly up to 38.4 µM", "how_it_was_run": "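The SH-SY5Y reporter protocol was run at 3 concentrations up to 38.3 uM (primary) or 11 concentrations (follow-up): 16 h compound, 100 nM thapsigargin for 4 h, then extracellular luciferase luminescence.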", "values": [{"smiles": "CCCCCCCCCC(CC)c1ccc(S(=O)(=O)O)cc1", "note": "(centres undefined)", "Potency": "inactive"}, {"smiles": "COc1ccc(CC2NCCc3cc(OC)c(OC)cc32)cc1OC", "note": "(centres undefined)", "Potency": "inactive"}, {"smiles": "C[C@]12CC[C@H](O)CC1=CC[C@H]1[C@H]3CCC(=O)[C@@]3(C)CC[C@@H]12", "Potency": "inactive"}, {"smiles": "CCc1c(C(=O)C(N)=O)c2c(OCC(=O)O)cccc2n1Cc1ccccc1", "Potency": "inactive"}, {"smiles": "COc1cc2cc(c1Cl)N(C)C(=O)C[C@H](OC(=O)C(C)C)[C@]1(C)O[C@H]1[C@H](C)[C@@H]1C[C@@](O)(NC(=O)O1)[C@H](OC)C=CC=C(C)C2", "Potency": "inactive"}, {"smiles": "C=CC(=O)NCNC(=O)C=C", "Potency": "inactive"}, {"smiles": "C[C@]12N[C@H](Cc3ccccc31)c1ccccc12", "Potency": "inactive"}, {"smiles": "CC(=O)[O][Hg][c]1ccccc1", "Potency": "inactive"}, {"smiles": "CCCN(CCC)c1c([N+](=O)[O-])cc(S(N)(=O)=O)cc1[N+](=O)[O-]", "Potency": "inactive"}, {"smiles": "CC(=Cc1csc(C)n1)[C@@H]1C[C@H]2O[C@@H]2CCC[C@H](C)[C@@H](O)[C@@H](C)C(=O)C(C)(C)[C@@H](O)CC(=O)O1", "Potency": "inactive"}, {"smiles": "O=C(O)CNC(=O)c1c(O)c2ccccc2n(Cc2ccccc2)c1=O", "Potency": "inactive"}, {"smiles": "CCC(=O)OC1CCC2C3CCC4=CC(=O)CC[C@@]4(C)C3CC[C@]12C", "note": "(some centres undefined)", "Potency": "inactive"}, {"smiles": "C[C@@]12OC(=O)[C@]1([C@@H](O)[C@@H]1C=CCCC1)NC(=O)[C@H]2CCCl", "Potency": "inactive"}, {"smiles": "C#C[C@]1(O)C=C[C@@H]2[C@@H]3CCC4=CC(=O)CC[C@@H]4[C@H]3CC[C@@]21CC", "Potency": "inactive"}, {"smiles": "CC(=CCCC1=CCC(C2=CC(=O)OC2O)OC1O)CCC1=C(C)CCCC1(C)C", "note": "(centres undefined)", "Potency": "inactive"}, {"smiles": "COC1=CC(C)=C[C@@H](C)[C@@H](O)[C@@H](C)CC(C)=CC=C[C@H](OC)[C@H]([C@@H](C)[C@@H](O)[C@H](C)[C@@]2(O)C[C@@H](O)[C@H](C)[C@@H](C(C)C)O2)OC1=O", "Potency": "inactive"}, {"smiles": "CC(=O)O[C@@]12CO[C@H]1C[C@H](O)[C@@]1(C)C(=O)[C@H](O)C3=C(C)[C@@H](O)C[C@@](O)([C@@H](OC(=O)c4ccccc4)[C@@H]21)C3(C)C", "Potency": "inactive"}, {"smiles": "CC[C@@H]1[C@@H](C)O[C@@](O)([C@@H](C)[C@H](O)[C@H](C)[C@H]2OC(=O)C=CC=C[C@@H](C)[C@@H]([C@@H](C)[C@@H](O)[C@H](C)[C@@]3(O)C[C@H](O[C@H]4C[C@H](O)[C@H](O)[C@H](C)O4)[C@H](CC)[C@@H](C)O3)OC(=O)C=CC=C[C@@H]2C)C[C@H]1O[C@H]1C[C@H](O)[C@H](O)[C@H](C)O1", "Potency": "inactive"}, {"smiles": "O=[N+]([O-])c1ccc([As](=O)(O)O)cc1", "Potency": "inactive"}, {"smiles": "ClC1=C(Cl)[C@]2(Cl)[C@@H]3[C@@H]4C[C@@H]([C@H]5O[C@@H]45)[C@@H]3[C@@]1(Cl)C2(Cl)Cl", "Potency": "inactive"}, {"smiles": "CC(=O)OCC1=C(C(=O)O)N2C(=O)[C@@H](N)[C@@H]2SC1", "Potency": "inactive"}, {"smiles": "CC1(C)CC/C(=C/c2ccc(Cl)cc2)C1(O)Cn1cncn1", "note": "(centres undefined)", "Potency": "inactive"}, {"smiles": "C[C@]12CC[C@H]3[C@@H](CCC4=CC(=O)CC[C@@]43C)[C@H]1CC[C@H]2O", "Potency": "inactive"}, {"smiles": "CO[C@H]1CCC(O[C@H]2C[C@H]([C@]3(C)CC[C@]4(C[C@H](O)[C@@H](C)[C@@H]([C@@H](C)C=C(C)C(=O)[C@H](C)C[C@H](C)C(=O)O)O4)O3)O[C@]3(O[C@@H]([C@H]4O[C@@](O)(CO)[C@H](C)C[C@H]4C)C[C@H]3C)[C@H]2C)O[C@H]1C", "note": "(some centres undefined)", "Potency": "inactive"}, {"smiles": "C1CCC(NC2CCCCC2)CC1", "Potency": "inactive"}, {"smiles": "CC(O)CN1CCN(CC(=O)[O-])CCN(CC(=O)[O-])CCN(CC(=O)[O-])CC1.[Gd+3]", "note": "(centres undefined)", "Potency": "inactive"}, {"smiles": "COCC1(CO)C(=O)C2CCN1CC2", "note": "(centres undefined)", "Potency": "inactive"}, {"smiles": "CC(C)[C@]12O[C@@H]1[C@@H]1O[C@]13[C@]1(O[C@H]1C[C@@H]1C4=C(CC[C@@]13C)C(=O)OC4)[C@H]2O", "Potency": "inactive"}, {"smiles": "O=S(=O)(O)C(F)(F)C(F)(F)C(F)(F)C(F)(F)C(F)(F)C(F)(F)C(F)(F)C(F)(F)F", "Potency": "inactive"}, {"smiles": "Cc1ccccc1-n1c(Cn2ncc3c(N)ncnc32)nc2cccc(C)c2c1=O", "Potency": "inactive"}, {"smiles": "O=C(Nc1ccncc1)C(=O)c1cn(Cc2ccc(Cl)cc2)c2ccccc12", "Potency": "inactive"}, {"smiles": "C#CCOC(=O)C1=CCCN(C)C1", "Potency": "inactive"}, {"smiles": "O=C(O)COc1nc(Cl)c(Cl)cc1Cl", "Potency": "inactive"}, {"smiles": "O=C(O)c1cc(Oc2ccc(C(F)(F)F)cc2Cl)ccc1[N+](=O)[O-]", "Potency": "inactive"}, {"smiles": "C[C@H]([C@H](O)CCC(C)(C)O)[C@H]1CC[C@@]2(O)C3=CC(=O)[C@@H]4C[C@@H](O)[C@@H](O)C[C@]4(C)[C@@H]3CC[C@]12C", "Potency": "inactive"}, {"smiles": "CCCCc1ccc(C(=O)O)nc1", "Potency": "inactive"}, {"smiles": "O=C(NCC1CCOCC1)c1cnc(Nc2ccc(Cl)cc2Cl)nc1C(F)(F)F", "Potency": "inactive"}, {"smiles": "CC[C@H]1C=CC=CC[C@@H](C)[C@H](O)[C@@](C)(O)C(=O)[C@@H](C)[C@H](O)[C@@H](C)C(=O)[C@@H](C)[C@H](O)[C@@H](C)C=CC(=O)O[C@@H]2[C@@H](C)[C@H](CC1)O[C@]1(CC[C@H](C)[C@H](C[C@@H](C)O)O1)[C@H]2C", "Potency": "inactive"}, {"smiles": "O=[N+]([O-])c1ncc[nH]1", "Potency": "inactive"}]}]}
